According to PubChem BioAssay (Tox21):
Where “and” joins values, the source holds several entries; their conditions need not be identical. Equal entries are not always repeated. Inconclusive results are not listed. Where a structure was tested more than once in an assay, its records may differ in their call. Calls of active or inactive are those of the source. Unless noted, the call rests on the fitted dose curve; in most records, active means well fitted curve in the direction sought with a large enough effect in the repeat runs; inconclusive means weak or mixed curves; inactive means no such curve, though single readings can be large; an effect the other way counts as inactive or inconclusive.

Tests used:
[1] = qHTS assay to identify small molecule antagonists of the thyroid receptor (TR) signaling pathway - cell viability counter screen (AID 743064); further: nearly all actives have a fitted effect of over 50% in size; further: potency means the concentration at half of the fitted maximal effect
Outline: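 Fluorescence from CellTiter-Fluor, added after 23.5 h exposure at 37 °C, reported viability of GH3.TRE-Luc cells co-treated with compound and 1 nM T3. Measured in the same wells as the luciferase TR readout.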

[2] = qHTS assay to identify small molecule antagonists of the thyroid receptor (TR) signaling pathway (AID 743065); further: nearly all actives have a fitted effect of over 55% in size; further: potency means the concentration at half of the fitted maximal effect
Outline: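 GH3.TRE-Luc rat pituitary cells carrying two TR response elements driving luciferase were plated for 4 h, given compound plus 1 nM T3 (final), and incubated 23.5 h at 37 C. ONE-Glo luminescence measured reporter inhibition; CellTiter-Fluor fluorescence tracked cytotoxicity.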

[3] = system: thyroid hormone receptor (rat, GH3 cells); experiment: qHTS assay to identify small molecule agonists of the thyroid receptor (TR) signaling pathway (AID 743066; calls by dose curve)
[4] = biological target: Estrogen receptor (Homo sapiens) (UniProt P03372); experiment: qHTS assay to identify small molecule antagonists of the estrogen receptor alpha (ER-alpha) signaling pathway (AID 743069; active means well fitted curve in the direction sought with a large enough effect in the signal ratio in the repeat runs, not every such curve was filed as active; the % refers to the signal ratio)
Outline: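 HEK293 cells stably carrying an ER-alpha-UAS-bla beta-lactamase reporter were pre-cultured overnight in 2% charcoal-stripped FBS medium. Test compounds in DMSO were added together with 17beta-estradiol for 18 hr at 37C. Read-out was fluorescence after 2 hr with LiveBLAzer B/G FRET substrate at room temperature.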

[5] = qHTS assay to identify small molecule antagonists of the estrogen receptor alpha (ER-alpha) signaling pathway - cell viability counter screen (AID 743074; calls by dose curve; further: nearly all actives have a fitted effect of over 45% in size; further: potency means the concentration at half of the fitted maximal effect)
[6] = biological target: Estrogen receptor (Homo sapiens) (UniProt P03372); experiment: qHTS assay to identify small molecule agonists of the estrogen receptor alpha (ER-alpha) signaling pathway (AID 743075; calls by dose curve)
[7] = biological target: Estrogen receptor (Homo sapiens) (UniProt P03372); experiment: qHTS assay to identify small molecule agonists of the estrogen receptor alpha (ER-alpha) signaling pathway using the BG1 cell line (AID 743079); further: nearly all actives have a fitted effect of over 20% in size; further: potency means the concentration at half of the fitted maximal effect
[8] = qHTS assay to identify small molecule antagonists of the estrogen receptor alpha (ER-alpha) signaling pathway using the BG1 cell line (AID 743080; calls by dose curve;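 further: BG1 cells stimulated with 17beta-estradiol alongside compound; nearly all actives have a fitted effect of over 25% in size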; further: potency means the concentration at half of the fitted maximal effect)
Outline: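 Luminescence from a 4×ERE-luciferase reporter in BG1-Luc-4E2 cells served as read-out. Cells, pre-cultured 5 days in stripped-serum phenol-red-free medium, were exposed to compound with 17beta-estradiol co-stimulation for 21.5 h at 37 C.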

[9] = qHTS assay to identify small molecule antagonists of the estrogen receptor alpha (ER-alpha) signaling pathway using the BG1 cell line - cell viability counter screen (AID 743081);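 further: compound given together with 17beta-estradiol as the ER stimulus; nearly all actives have a fitted effect of over 45% in size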; further: potency means the concentration at half of the fitted maximal effect
Aromatase (Homo sapiens) = Aromatase (Homo sapiens) (UniProt P11511); experiment: qHTS assay to identify aromatase inhibitors (AID 743083); further: nearly all actives have a fitted effect of over 55% in size; further: potency means the concentration at half of the fitted maximal effect
[10] = qHTS assay to identify aromatase inhibitors - cell viability counter screen (AID 743084);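 further: cells stimulated with testosterone during compound exposure; nearly all actives have a fitted effect of over 55% in size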; further: potency means the concentration at half of the fitted maximal effect
[11] = biological target: Aryl hydrocarbon receptor (Homo sapiens) (UniProt P35869); experiment: qHTS assay to identify small molecule that activate the aryl hydrocarbon receptor (AhR) signaling pathway (AID 743085);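 further: HG2L7.5c1 human HepG2 liver cells with stably integrated DRE-driven firefly reporter; series mostly up to about 70 µM; nearly all actives have a fitted effect of over 15% in size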
Outline: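 Cell line HG2L7.5c1 (human hepatoma, 20× DRE-luc). Plated, 5 h 37C, compound/DMSO added, 24 h 37C. CellTiter-Fluor 30 min 37C → fluorescence; then ONE-Glo 30 min RT → luminescence.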

[12] = qHTS assay to identify small molecule that activate the aryl hydrocarbon receptor (AhR) signaling pathway - cell viability counter screen (AID 743086); further: nearly all actives have a fitted effect of over 45% in size; further: potency means the concentration at half of the fitted maximal effect
Outline: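 HepG2-AhR-luc (HG2L7.5c1) cells, 4000/well, were preincubated 5 h at 37C, exposed to compound in qHTS format for 24 hr at 37C, then given CellTiter-Fluor for 30 min; viability was read as fluorescence in the reporter wells.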

[13] = qHTS assay to identify small molecule antagonists of the peroxisome proliferator-activated receptor gamma (PPARg) signaling pathway - cell viability counter screen (AID 743194); further: nearly all actives have a fitted effect of over 55% in size; further: potency means the concentration at half of the fitted maximal effect
Outline: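 PPARg-UAS-bla HEK293H cells were plated, rested 5 h at 37 C, then treated with compounds plus rosiglitazone (50 nM final) for 17 h at 37 C; viability was then read by CellTiter-Glo luminescence after 30 min at room temperature.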

[14] = qHTS assay for small molecule agonists of the antioxidant response element (ARE) signaling pathway (AID 743202; active means well fitted activation curve with a large enough effect in the signal ratio in the repeat runs, not every such curve was filed as active; the % refers to the signal ratio; further: potency means the concentration at half of the fitted maximal effect)
Outline: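 Read-out: LiveBLAzer B/G FRET substrate fluorescence after 2 h at room temperature, following 16 h compound treatment at 37 C of HepG2 cells carrying an ARE-driven beta-lactamase reporter.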

[15] = qHTS assay for small molecule agonists of the antioxidant response element (ARE) signaling pathway - cell viability counter screen (AID 743203; calls by dose curve; further: nearly all actives have a fitted effect of over 55% in size; further: potency means the concentration at half of the fitted maximal effect)
Outline: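 Cells (ARE-bla HepG2, 2,000/well) receive DMSO-dissolved compounds after a 5 hrs rest. Plates incubate 16 hrs at 37C/5% CO2. CellTiter-Glo luminescence is then recorded after 30 min at room temperature.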

[16] = qHTS assay for small molecule activators of the heat shock response signaling pathway - cell viability counter screen (AID 743209); further: nearly all actives have a fitted effect of over 50% in size; further: potency means the concentration at half of the fitted maximal effect
Outline: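 Quantitative HTS format, Tox21 10K library. HeLa cells carrying an HSE-driven beta-lactamase reporter were treated 5 h at 37 C, then assessed for viability by CellTiter-Glo luminescence.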

[17] = qHTS assay for small molecule activators of the heat shock response signaling pathway (AID 743210; active means well fitted activation curve with a large enough effect in the signal ratio in the repeat runs, with a control signal flat, not every such curve was filed as active; the % refers to the signal ratio; further: series mostly up to about 63 µM)
Outline: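 HSE-bla HeLa cells (beta-lactamase reporter under heat shock response elements) were exposed to compounds for 5 h at 37 C, then loaded with LiveBLAzer B/G FRET substrate for 2.5 h at room temperature before fluorescence reading.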

[18] = biological target: Peroxisome proliferator-activated receptor gamma (Homo sapiens) (UniProt P37231); experiment: qHTS assay to identify small molecule agonists of the peroxisome proliferator-activated receptor gamma (PPARg) signaling pathway (AID 743094; active means well fitted activation curve with a large enough effect in the signal ratio in the repeat runs, not every such curve was filed as active; the % refers to the signal ratio; further: potency means the concentration at half of the fitted maximal effect)
Outline: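 Stably transfected HEK293H cells (GeneBLAzer PPARg UAS-bla) were incubated with test substances for 17 h at 37C after a 5 h pre-incubation; beta-lactamase activity was then detected by FRET substrate fluorescence.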

[19] = biological target: Peroxisome proliferator-activated receptor gamma (Homo sapiens) (UniProt P37231); experiment: qHTS assay to identify small molecule antagonists of the peroxisome proliferator-activated receptor gamma (PPARg) signaling pathway (AID 743191; calls by dose curve; further: series mostly up to about 63 µM; nearly all actives have a fitted effect of over 30% in size)
Outline: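 GeneBLAzer PPARg UAS-bla HEK293H cells carrying a UAS-driven beta-lactamase reporter were plated at 3000 cells/well, preincubated 5 h at 37C, then given compound for 17 h at 37C; LiveBLAzer B/G FRET substrate was read after 1 h at room temperature.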

Measured: Potency

Estrogen receptor (Homo sapiens), sequence (P03372 whole entry, looked up): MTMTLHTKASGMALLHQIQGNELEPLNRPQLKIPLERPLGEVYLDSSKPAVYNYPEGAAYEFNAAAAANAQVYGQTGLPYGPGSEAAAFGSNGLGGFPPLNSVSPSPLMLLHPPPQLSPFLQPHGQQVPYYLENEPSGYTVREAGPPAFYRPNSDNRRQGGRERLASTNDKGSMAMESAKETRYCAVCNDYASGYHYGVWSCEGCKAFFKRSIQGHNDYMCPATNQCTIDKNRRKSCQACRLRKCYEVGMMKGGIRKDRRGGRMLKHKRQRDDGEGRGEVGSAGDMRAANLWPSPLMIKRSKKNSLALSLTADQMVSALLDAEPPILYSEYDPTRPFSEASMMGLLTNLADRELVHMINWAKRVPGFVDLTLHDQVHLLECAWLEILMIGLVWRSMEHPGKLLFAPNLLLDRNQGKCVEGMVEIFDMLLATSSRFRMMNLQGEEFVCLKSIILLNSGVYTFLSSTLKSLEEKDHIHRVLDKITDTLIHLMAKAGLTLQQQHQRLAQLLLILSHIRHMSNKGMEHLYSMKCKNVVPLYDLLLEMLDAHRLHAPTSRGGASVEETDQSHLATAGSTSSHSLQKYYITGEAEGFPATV
Aromatase (Homo sapiens), sequence (P11511 whole entry, looked up): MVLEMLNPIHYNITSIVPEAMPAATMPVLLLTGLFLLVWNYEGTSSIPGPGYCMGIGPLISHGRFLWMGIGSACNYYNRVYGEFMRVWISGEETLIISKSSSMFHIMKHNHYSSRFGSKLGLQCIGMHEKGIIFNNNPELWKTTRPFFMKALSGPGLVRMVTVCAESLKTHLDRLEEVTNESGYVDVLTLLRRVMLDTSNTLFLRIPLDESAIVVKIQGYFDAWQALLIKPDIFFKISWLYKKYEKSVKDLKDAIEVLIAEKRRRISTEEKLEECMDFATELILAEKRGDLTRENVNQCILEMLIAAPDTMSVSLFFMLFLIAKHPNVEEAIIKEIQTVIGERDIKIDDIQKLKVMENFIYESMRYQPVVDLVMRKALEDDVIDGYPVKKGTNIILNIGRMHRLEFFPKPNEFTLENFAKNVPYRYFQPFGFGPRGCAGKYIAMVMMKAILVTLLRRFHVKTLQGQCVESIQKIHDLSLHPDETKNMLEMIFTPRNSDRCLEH
Aryl hydrocarbon receptor (Homo sapiens), sequence (P35869 whole entry, looked up): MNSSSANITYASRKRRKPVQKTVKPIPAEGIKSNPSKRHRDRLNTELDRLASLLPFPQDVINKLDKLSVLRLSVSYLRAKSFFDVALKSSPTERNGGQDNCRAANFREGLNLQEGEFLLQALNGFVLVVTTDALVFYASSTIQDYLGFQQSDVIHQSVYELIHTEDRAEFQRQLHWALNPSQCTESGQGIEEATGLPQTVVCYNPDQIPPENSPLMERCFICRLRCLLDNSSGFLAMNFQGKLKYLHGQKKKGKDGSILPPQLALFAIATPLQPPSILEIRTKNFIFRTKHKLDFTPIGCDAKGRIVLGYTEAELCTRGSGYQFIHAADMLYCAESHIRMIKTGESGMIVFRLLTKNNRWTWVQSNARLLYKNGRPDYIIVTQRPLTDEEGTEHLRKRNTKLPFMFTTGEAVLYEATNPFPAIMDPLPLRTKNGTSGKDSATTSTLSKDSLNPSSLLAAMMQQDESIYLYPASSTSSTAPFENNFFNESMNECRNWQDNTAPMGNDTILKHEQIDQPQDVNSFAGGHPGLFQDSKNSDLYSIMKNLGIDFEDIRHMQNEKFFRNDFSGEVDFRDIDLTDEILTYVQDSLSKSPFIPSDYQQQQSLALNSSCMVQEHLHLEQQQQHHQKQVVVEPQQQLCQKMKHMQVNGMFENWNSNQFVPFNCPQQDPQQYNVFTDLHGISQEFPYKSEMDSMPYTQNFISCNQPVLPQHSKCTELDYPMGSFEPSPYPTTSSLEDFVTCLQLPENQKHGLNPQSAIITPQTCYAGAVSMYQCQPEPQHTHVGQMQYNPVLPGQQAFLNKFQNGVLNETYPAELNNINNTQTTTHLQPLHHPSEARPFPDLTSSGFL
Peroxisome proliferator-activated receptor gamma (Homo sapiens), sequence (P37231 whole entry, looked up): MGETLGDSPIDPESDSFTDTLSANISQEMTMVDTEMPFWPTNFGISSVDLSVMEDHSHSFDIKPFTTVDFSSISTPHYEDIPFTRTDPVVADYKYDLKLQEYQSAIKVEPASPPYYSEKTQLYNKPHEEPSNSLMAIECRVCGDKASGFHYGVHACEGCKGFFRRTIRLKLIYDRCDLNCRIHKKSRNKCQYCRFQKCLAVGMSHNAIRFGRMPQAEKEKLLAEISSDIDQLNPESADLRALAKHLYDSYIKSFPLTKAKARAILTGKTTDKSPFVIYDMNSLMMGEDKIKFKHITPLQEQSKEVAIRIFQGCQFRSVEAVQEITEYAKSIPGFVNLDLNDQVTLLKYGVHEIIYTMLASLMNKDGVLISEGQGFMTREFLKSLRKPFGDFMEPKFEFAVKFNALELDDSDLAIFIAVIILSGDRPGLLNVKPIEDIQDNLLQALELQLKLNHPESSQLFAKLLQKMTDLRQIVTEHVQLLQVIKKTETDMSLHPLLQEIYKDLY

NCCO
inactive and 61.1 µM (active): Aromatase (Homo sapiens)
inactive: [1] | [2] | [3] | [4] | [5] | [6] | [7] | [8] | [9] | [10] | [11] | [12] | [13] | [14] | [15] | [16] | [17]

CCOc1ccccc1C(N)=O
inactive: [1] | [2] | [3] | [4] | [5] | [6] | [7] | [8] | [9] | Aromatase (Homo sapiens) | [10] | [11] | [12] | [18] | [19] | [13] | [14] | [15] | [16] | [17]

CCOc1ccc2c(c1)C(C)=CC(C)(C)N2
inactive: [1] | [3] | [4] | [5] | [6] | [7] | [9] | Aromatase (Homo sapiens) | [10] | [12] | [19] | [13] | [15] | [16]
active: [2] 33.5 µM | [18] 21.3 µM | [14] 61.1 µM

O=C(Oc1ccccc1)c1ccccc1O
inactive: [1] | [2] | [3] | [4] | [5] | [6] | [7] | [9] | Aromatase (Homo sapiens) | [10] | [12] | [18] | [19] | [13] | [14] | [15] | [16] | [17]

C=CS(=O)(=O)O
inactive: [1] | [2] | [3] | [4] | [5] | [6] | [7] | [9] | Aromatase (Homo sapiens) | [10] | [12] | [18] | [19] | [13] | [14] | [15] | [16] | [17]

CC(C)CCOC(=O)c1ccc(N(C)C)cc1
active: [7] 11.9 µM
inactive: [1] | [2] | [3] | [4] | [5] | [6] | [9] | Aromatase (Homo sapiens) | [10] | [12] | [18] | [13] | [14] | [15] | [16] | [17]

Clc1ccc2c(c1)C(N1CCNCC1)=Nc1ccccc1O2
active: [1] 30.6 µM | [2] 29.8 µM and 30.6 µM
inactive and 54.5 µM (active): [9]
54.5 µM (active) and inactive: [15]
inactive and 17.2 µM (active): Aromatase (Homo sapiens)
inactive: [3] | [4] | [5] | [6] | [7] | [10] | [11] | [12] | [18] | [19] | [16]

CCCCOCCOC(=O)c1ccccc1C(=O)OCCOCCCC
active: [2] 30 µM
inactive: [1] | [3] | [4] | [5] | [6] | [7] | [8] | [9] | Aromatase (Homo sapiens) | [10] | [12] | [18] | [19] | [13] | [14] | [15] | [16]

Cc1scc2c1N(C(=O)CN1CCN(C)CC1)c1ccccc1NC2=O
inactive: [1] | [2] | [3] | [4] | [5] | [6] | [7] | [9] | Aromatase (Homo sapiens) | [10] | [11] | [12] | [18] | [19] | [13] | [14] | [15] | [16] | [17]

O=C(O)CP(=O)(O)O
inactive: [1] | [2] | [3] | [4] | [5] | [6] | [7] | [9] | Aromatase (Homo sapiens) | [10] | [12] | [18] | [19] | [13] | [14] | [15] | [16] | [17]

CCCCCCCCCCCCCCCCCl
inactive: [1] | [2] | [3] | [4] | [5] | [6] | [7] | [9] | Aromatase (Homo sapiens) | [10] | [12] | [18] | [19] | [13] | [14] | [15] | [16] | [17]

CN1C(=O)c2ccc([N+](=O)[O-])cc2C1=O
inactive: [1] | [2] | [3] | [4] | [6] | [7] | [8] | [9] | Aromatase (Homo sapiens) | [10] | [11] | [12] | [18] | [19] | [13] | [15] | [16] | [17]

Cc1cc(OCCOCC[N+](C)(C)Cc2ccccc2)ccc1C(C)(C)CC(C)(C)C
active: [1] 10.6 µM and 12.1 µM | [2] 13.3 µM and 10.8 µM | [5] 15.1 µM and 6.13 µM | [8] 26.6 µM | Aromatase (Homo sapiens) 21.1 µM and 30.5 µM | [10] 26.6 µM and 60.8 µM | [12] 29.8 µM and 60.8 µM | [13] 15.4 µM and 29.8 µM | [15] 19.2 µM and 29.8 µM | [16] 38.7 µM
inactive: [3] | [6] | [9] | [11] | [18]

O=C(Cl)c1cccc(C(=O)Cl)c1
inactive: [1] | [2] | [3] | [5] | [9] | Aromatase (Homo sapiens) | [10] | [11] | [12] | [18] | [19] | [13] | [14] | [15] | [17]
